Data on 18 compounds can be found in PubChem BioAssay (NCATS).

Assay [1] deals with Cellular tumor antigen p53 (Homo sapiens) (UniProt P04637). Nature of the assay: Primary qHTS for small molecule compounds that upregulate eGFP-tagged delta133p53alpha (in N-terminal) cells. (AID 2060322).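 For activation: series mostly up to about 56 µM; 0% = DMSO vehicle and 100% = reference activator.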 Note: nearly all actives have a fitted effect of over 75% in size. To be noted: NCI-H358 eGFP-delta133p53alpha fluorescence, 24 h; activation: active compounds read high. The essentials: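 NCI-H358 cells pre-induced 24 h with 10 ng/ml doxycycline to express N-terminal eGFP-delta133p53alpha, then dosed 24 h at 37C without doxycycline; fixed, Hoechst-stained, GFP intensity by laser scanning cytometry, normalized to DMSO (0%) and 57.5 uM 5-azacytidine (100%).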

The nature of assay [2]: BET inhibitor-based combinations targeting novel dependencies in MECOM-rearranged (r) AML: SET-2 cell line (AID 2202231).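 For viability: plate controls were DMSO treated cells for no effect and wells without cells for full effect.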 Note: nearly all actives have a fitted effect of over 35% in size. To be noted: SET-2 AML cells viability, CellTiter-Glo luminescence, 48 h; viability: active compounds read low, concentration not given here. The method in brief:
(§1)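 Luminescent ATP readout (CellTiter-Glo) after 48 hr drug exposure gives viability. Curves span 11 concentrations and are normalized to DMSO and empty wells. Activity is reported as area under the curve and its Z-transform within each cell line.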
A general note: Cellular ATP, detected with luciferase, serves as a proxy for viable cell number.

Assay [3] can be described thus: BET inhibitor-based combinations targeting novel dependencies in MECOM-rearranged (r) AML: OCI-AML3 cell line (AID 2202232). Note: nearly all actives have a fitted effect of over 35% in size. Particulars: Potency: OCI-AML3 viability. The essentials:
as §1

Assay [4] is described as follows: BET inhibitor-based combinations targeting novel dependencies in MECOM-rearranged (r) AML: MV-4-11 cell line (AID 2202233). Note: nearly all actives have a fitted effect of over 45% in size. The method in brief: (§2)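 Luminescent ATP readout (CellTiter-Glo, 15 min at room temperature) after 48 hr drug exposure gave viability. Dose-response curves, normalized to DMSO and empty-well controls, were summarized as area under the curve and its mean-centred Z-score.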

Assay [5] in a line: BET inhibitor-based combinations targeting novel dependencies in MECOM-rearranged (r) AML: HNT-34 cell line (AID 2202234). Note: nearly all actives have a fitted effect of over 35% in size. The essentials:
as §2

Assay [6] can be described thus: BET inhibitor-based combinations targeting novel dependencies in MECOM-rearranged (r) AML: UCSD-AML1 cell line (AID 2202235). Note: nearly all actives have a fitted effect of over 40% in size. The method in brief:
as §2

The nature of assay [7]: BET inhibitor-based combinations targeting novel dependencies in MECOM-rearranged (r) AML: AML-191 cell line (AID 2202236; note: nearly all actives have a fitted effect of over 35% in size). The essentials: as §1
A short description of assay [8]: BET inhibitor-based combinations targeting novel dependencies in MECOM-rearranged (r) AML: AML-194 cell line (AID 2202237; note: nearly all actives have a fitted effect of over 40% in size). The method in brief: as §1

The viability is a read-out of living cells in per cent, often relative to untreated cells.

Molecules are shown by their SMILES. Values joined by “and” are separate entries in the source; they are usually repeats but may differ in a detail not shown here. Identical values can stand only once. Results filed as inconclusive are left out. Unmarked numbers belong to inactive results. Active and inactive are the calls of the source. Calls come from the whole dose curve; as a rule, active = well fitted curve in the direction sought with a large enough effect; inconclusive = small, poorly fitted or top-dose-only effect, or another doubt; inactive = no such curve, though single readings can be large; an effect the other way counts as inactive or inconclusive.
Potency is the fitted concentration of half-maximal effect.

Chain of Cellular tumor antigen p53 (Homo sapiens) (P04637 whole entry, looked up): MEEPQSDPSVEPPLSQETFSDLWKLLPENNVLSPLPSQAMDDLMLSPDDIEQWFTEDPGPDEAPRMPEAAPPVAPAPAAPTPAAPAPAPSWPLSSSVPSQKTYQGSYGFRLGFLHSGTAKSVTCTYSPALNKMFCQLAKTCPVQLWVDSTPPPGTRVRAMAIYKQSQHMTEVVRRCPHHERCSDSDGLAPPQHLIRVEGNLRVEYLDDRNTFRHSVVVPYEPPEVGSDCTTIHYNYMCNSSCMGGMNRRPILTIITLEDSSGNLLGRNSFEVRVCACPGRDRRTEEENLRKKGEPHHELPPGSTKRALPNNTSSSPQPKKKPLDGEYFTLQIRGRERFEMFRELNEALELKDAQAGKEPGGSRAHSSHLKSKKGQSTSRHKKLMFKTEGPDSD

For `CN(CC(=O)N(Cc1ccc(C2CCCCC2)cc1)c1ccc(C(=O)O)c(O)c1)S(=O)(=O)c1c(F)c(F)c(F)c(F)c1F`, the activation in assay [1] is 37.6%. For the same compound, the viability in assay [2] is 114%. The Potency in assay [3] was 9.34 µM (active); in assay [4], 6.61 µM (active); in assay [5] it was 6.61 µM (active); in assay [7], 26.3 µM (active). The Potency result in assay [6] and in assay [8] was “inactive” in each case.

Turning to `COCCCN1CCC(NC(=O)c2cc(Cl)c(N)c3c2OCC3)CC1`, the activation in assay [1] is -6.16%. For the same compound, the viability in assay [2] was 118%. Further, the Potency entry in assay [3], in assay [4], in assay [5], in assay [6] and in assay [7] was “inactive” throughout.

With `NC(=O)Nc1cc(-c2ccc(CN3CCOCC3)cc2)sc1C(N)=O`, in assay [1], the activation is 3%. The Potency in assay [2] was 10.5 µM (active); in assay [3], 0.934 µM (active); in assay [4], 0.332 µM (active); in assay [5] it was 1.18 µM (active); in assay [6], 1.32 µM (active); in assay [7] it was 2.63 µM (active). For the same compound, the Potency in assay [8] is 0.742 µM (active).

As for `O=C(O)c1cn(-c2ccc(F)cc2)c2cc(N3CCNCC3)c(F)cc2c1=O`, the activation in assay [1] was -9.7%. The viability in assay [2] was 96.6%. The Potency result in assay [3], in assay [4], in assay [5], in assay [6] and in assay [7] was “inactive” each time.

As to `NC(=O)Nc1sc(-c2ccc(F)cc2)cc1C(N)=O`, the activation in assay [1] was -16.3%. Also, the Potency in assay [2] was 5.9 µM (active); in assay [3] it was 2.35 µM (active); in assay [4], 1.86 µM (active); in assay [5], 1.66 µM (active).

With `CC(C)Oc1cc(Nc2nc(N[C@@H](C)c3ccc(F)cn3)ncc2Cl)[nH]n1`, the Potency in assay [1] was 24.3 µM (active); in assay [2] it was 18.6 µM (active); in assay [3] it was 16.6 µM (active); in assay [4], 0.0934 µM (active); in assay [5], 16.6 µM (active).

Take `C[C@@H]1CN(CC(=O)N2CC(C)(C)c3ncc(Cc4ccc(F)cc4)cc32)[C@@H](CN2CCOC[C@H]2C)CN1`: the activation in assay [1] was -14.4%. Moreover, the viability in assay [2] is 86.9%.

Consider `CN(C)S(=O)(=O)c1ccc2c(c1)C(=Cc1cc3c([nH]1)CCCC3)C(=O)N2`, for which the Potency in assay [1] is 1.37 µM (active); in assay [3], 5.9 µM (active); in assay [4] it was 2.09 µM (active). The viability in assay [2] is 101%.

Take `O=C(NOCC(O)CO)c1cc(Br)c(F)c(F)c1Nc1ccc(I)cc1F` (stereo not drawn): in assay [1], the activation was 6.51%. In addition, the viability in assay [2] was 95.8%. Besides, the results for the Potency in assay [3], in assay [4] and in assay [5] were 0.0166 µM (active), 0.209 µM (active) and 1.05 µM (active), respectively.

As for `COc1cccc(OC)c1-c1cc(C(=O)NC2(C(=O)O)C3CC4CC(C3)CC2C4)nn1-c1ccnc2cc(Cl)ccc12` (stereo not drawn), the activation in assay [1] is -14.3%. Besides, in assay [2], the viability was 114%. Moreover, the Potency result in assay [3], in assay [4], in assay [5], in assay [6] and in assay [7] was “inactive” each time.

On to `NS(=O)(=O)c1cc2c(cc1Cl)NC(C(Cl)Cl)NS2(=O)=O` (stereo not drawn), for which the activation in assay [1] is -14.1% and -9.47%. Further, the viability in assay [2] is 112%. Further, in assay [3], the Potency is 16.6 µM (active). The Potency entry in assay [4], in assay [5] and in assay [6] was “inactive” throughout.

Consider `CC(C)C[C@@H](C(=O)N[C@H](C(=O)OC1CCCC1)c1ccccc1)[C@H](O)C(=O)NO`, for which the activation in assay [1] was 10.8%. The Potency in assay [2] is 14.8 µM (active); in assay [3], 13.2 µM (active); in assay [4] it was 3.32 µM (active); in assay [5] it was 18.6 µM (active); in assay [6], 20.9 µM (active); in assay [7], 20.9 µM (active).

Consider `COc1cc([C@@H]2c3cc4c(cc3[C@H](O)[C@H]3COC(=O)[C@@H]23)OCO4)cc(OC)c1OC`, for which the activation in assay [1] was 31.7%. The Potency is 1.18 µM (active) in assay [2], 0.833 µM (active) in assay [3], 0.833 µM (active) in assay [4] and 0.417 µM (active) in assay [5].

For the compound `NC(=NCCCCCCN=C(N)N=C(N)Nc1ccc(Cl)cc1)N=C(N)Nc1ccc(Cl)cc1`, in assay [1], the activation is 19.1%. In addition, the values for the Potency in assay [2], in assay [3] and in assay [4] were 26.3 µM (active), 18.6 µM (active) and 20.9 µM (active), respectively.

Regarding `COc1ccc([C@@H]2CNC(=O)C2)cc1OC1CCCC1`, in assay [1], the activation is 7.46%. In addition, the viability in assay [2] was 118%. Besides, the Potency entry in assay [3], in assay [4], in assay [5], in assay [6], in assay [7] and in assay [8] was “inactive” throughout.

Take `CCNC(=O)c1cc2c(-c3cc(OCCN4CCCC4)c(Cl)cc3Cl)nc(N)nc2s1`: in assay [1], the activation was -12.6%. The Potency in assay [2] was 2.88 µM (active); in assay [3], 2.04 µM (active); in assay [4] it was 0.363 µM (active); in assay [5] it was 1.82 µM (active); in assay [6], 1.29 µM (active); in assay [7], 1.82 µM (active).

With `CC(=O)OCC(=O)[C@@]12N=C(C)O[C@@H]1C[C@H]1[C@@H]3CCC4=CC(=O)C=C[C@]4(C)[C@H]3[C@@H](O)C[C@@]12C`, the activation in assay [1] is -1.69%. Also, the viability in assay [2] was 113%. Moreover, the Potency entry in assay [3], in assay [4], in assay [5] and in assay [6] was “inactive” throughout.

Regarding `CN(c1ncccc1CNc1nc(Nc2ccc3c(c2)CC(=O)N3)ncc1C(F)(F)F)S(C)(=O)=O`, the Potency in assay [1] was 24.3 µM (active); in assay [2] it was 6.61 µM (active); in assay [3], 6.61 µM (active); in assay [4], 0.833 µM (active); in assay [5], 5.25 µM (active); in assay [6], 5.9 µM (active). In addition, the Potency in assay [7] was 4.68 µM (active).
